From PubChem BioAssay (Tox21) come the findings set out here.

Inconclusive results are not listed. A call without a number means that no potency is given here. Active and inactive are the calls of the source. Calls follow the shape of the dose curve; as a rule, active = well fitted cell-killing curve with a large enough effect in the repeat runs; inconclusive = weak or mixed curves; inactive = flat fitted curve, though single readings scatter.

This assay in a line: qHTS RealTime-Glo MT Cell Viability Assay in HepG2 cells - 8 hour (AID 1224873). Also: nearly all actives have a fitted effect of over 55% in size. The settings on record: RealTime-Glo luminescence; series mostly up to 76.8 µM. The source says:
National Center for Advancing Translational Sciences [NCATS]
NIH Chemical Genomics Center [NCGC]
U.S. Environmental Protection Agency [EPA]
National Institutes of Environmental Health Sciences [NIEHS]
National Toxicology Program [NTP]
U.S. Food and Drug Administration [FDA]
Measure of cell viability is critical in the cell-base assay. Analysis of cell viability is necessary for the characterization of cell responses to cytotoxic drugs and environmental stress. A RealTime-Glo MT Cell Viability Assay to monitor cell viability in real time of continues cell culture during 40 hours of compound treatment was used to screen Tox21 10K library compounds in HepG2 cells. The RealTime-Glo MT Cell Viability Assay is a nonlytic, homogeneous, bioluminescent method to measure cell viability in real time using a simple, plate-based method. The assay involves adding NanoLuc luciferase and a cell-permeant prosubstrate to cells in culture. Viable cells reduce the proprietary prosubstrate to generate a substrate for NanoLuc luciferase. This substrate diffuses from cells into the surrounding culture medium, where it is rapidly used by the NanoLuc Enzyme to produce a luminescent signal. The signal correlates with the number of viable cells, making the assay well suited for cytotoxicity studies.
Tox21 Assay Protocol Summary:
The mixture of HepG2 cell suspension and reagents were dispensed at 600cells/6 ul/well in 1536-well tissue culture treated black solid bottom plates using a Multidrop dispenser. After the assay plates were incubated at a 37 C/5% CO2 incubator for 5 hours, 23 nL of compounds dissolved in DMSO, positive and negative controls was transferred to the assay plate by a pintool work station. The plates were incubated at 37 C for 40 hours. The luminescence intensity were measured at 0h, 8h, 16h, 24h, 32h and 40h time points using ViewLux plate reader during compound treatment.
Background: Quantitative high-throughput screening tests each substance at several concentrations.
`ClC(Cl)C(Cl)Cl`: the Potency entry was “inactive”.
The value for `N#CCNCC#N` was “inactive”; that for `CCCSP(=O)(OCC)Oc1ccc(Br)cc1Cl` (stereo not given) was “inactive”; that for `CN/C(=N\[N+](=O)[O-])NCC1CCOC1` (stereo not given) was “inactive”.
The same measure for `CC(C)CP(=S)(S)CC(C)C`: “inactive”.
Regarding `O=NN1CCCCC1`, the Potency result is “inactive”.
As to `CCOc1nc(C(Cl)(Cl)Cl)ns1`, the Potency entry is “inactive”.
Take `C[C@@H]1CN(C2CCC(C#N)(c3ccc(F)cc3)CC2)CC[C@]1(C(=O)O)c1ccccc1` (stereo not given in full): the Potency entry was “inactive”.
On to `Nc1cc(Cl)ccc1O`, for which the Potency result was “inactive”.
Regarding `CC1(C)C(=O)NC(=O)NC1=O`, the Potency entry is “inactive”.
`CCC1(c2ccccc2)C(=O)N=C(O)NC1=O` (stereo not given): the Potency result was “inactive”.
On to `CC1=NNC(=O)N(/N=C/c2cccnc2)C1`, for which the Potency entry is “inactive”.
On to `CC(C(O)c1ccccc1)N(C)C/C=C/c1ccccc1` (stereo not given), for which the Potency result is “inactive”.
Consider `COC(C)(C)C`, for which the Potency result is “inactive”.
Consider `C#CCN1C(=O)COc2cc(F)c(N3C(=O)C4=C(CCCC4)C3=O)cc21`, for which the Potency result was “inactive”.
Regarding `O=[N+]([O-])c1cccc(O)c1`, the Potency result is “inactive”.
Consider `OCCBr`, for which the Potency result was “inactive”.
The same measure for `COc1cc2c(cc1OC)[C@@]13CCN4CC5=CCO[C@H]6CC(=O)N2[C@H]1[C@H]6[C@H]5C[C@H]43`: “inactive”; for `CCNc1nc(NC(C)C)nc(OC)n1`: “inactive”; for `CCSC(=O)N(CC)C1CCCCC1`: “inactive”.
For `NC(=O)c1cc([N+](=O)[O-])cc([N+](=O)[O-])c1`, the Potency entry is “inactive”.
With `CCOP(=S)(OCC)Oc1nc(Cl)n(C(C)C)n1`, the Potency result was “inactive”.
The same measure for `N#CCCC#N`: “inactive”.
As for `CCCCOC(=O)c1ccccc1C(=O)O`, the Potency result was “inactive”.
In the case of `CNC(=O)O/N=C(\C)SC`, the Potency result was “inactive”.
On to `CCCCP(CCCC)CCCC`, for which the Potency result was “inactive”.
Regarding `C[N+](=O)[O-]`, the Potency result was “inactive”.
As to `CN(C)CCc1ccc(O)cc1`, the Potency entry is “inactive”.
Turning to `C[C@]1(O)CC[C@H]2[C@@H]3CCC4=CC(=O)CC[C@]4(C)[C@@]3(F)[C@@H](O)C[C@@]21C`, the Potency result was “inactive”.
Turning to `Cc1ncc(CNC(=O)N(CCCl)N=O)c(N)n1`, the Potency entry is “inactive”.
Consider `ClC(Cl)(Cl)C(Cl)(Cl)Cl`, for which the Potency entry is “inactive”.
`CN1CCC(O)(c2ccc(F)cc2)C(C(=O)c2ccc(F)cc2)C1` (stereo not given): the Potency entry is “inactive”.
Take `C=CC1CC=CCC1` (stereo not given): the Potency entry was “inactive”.
Consider `Cc1nc(N)nc(N)n1`, for which the Potency result is “inactive”.
As to `CC(CCc1ccccc1)NC(C)C(O)c1ccc(O)cc1` (stereo not given), the Potency entry was “inactive”.
`CC(=O)[C@H]1CC[C@H]2[C@@H]3CC[C@H]4C[C@H](O)CC[C@]4(C)[C@H]3C(=O)C[C@]12C`: the Potency result was “inactive”.
For `ClCC(Cl)Cl`, the Potency entry is “inactive”.
Regarding `COc1cc(OC)nc(Sc2cccc(Cl)c2C(=O)O)n1`, the Potency entry was “inactive”.
For `Cc1ncsc1CCCl`, the Potency result is “inactive”.
The same measure for `CCC/C(=N\OCC)C1=C(O)CC(CC(C)SCC)CC1=O` (stereo not given): “inactive”.
